Measurements published in ChEMBL document CHEMBL1201862, “PubChem BioAssay data set” (2004).
About 2,100 (0.53%) of roughly 400,000 compounds were called active. Another 14% or so got no clear call; they are omitted. No rule for the calls is given here. Many of the other results were omitted from the sample, so actives are more common in it than they were.

Biological target: Ataxin-2 (Homo sapiens) (UniProt Q99700)
Assay: qHTS for Inhibitors of ATXN expression.
Format: functional

Chain of Ataxin-2 (Homo sapiens) (Q99700 whole entry): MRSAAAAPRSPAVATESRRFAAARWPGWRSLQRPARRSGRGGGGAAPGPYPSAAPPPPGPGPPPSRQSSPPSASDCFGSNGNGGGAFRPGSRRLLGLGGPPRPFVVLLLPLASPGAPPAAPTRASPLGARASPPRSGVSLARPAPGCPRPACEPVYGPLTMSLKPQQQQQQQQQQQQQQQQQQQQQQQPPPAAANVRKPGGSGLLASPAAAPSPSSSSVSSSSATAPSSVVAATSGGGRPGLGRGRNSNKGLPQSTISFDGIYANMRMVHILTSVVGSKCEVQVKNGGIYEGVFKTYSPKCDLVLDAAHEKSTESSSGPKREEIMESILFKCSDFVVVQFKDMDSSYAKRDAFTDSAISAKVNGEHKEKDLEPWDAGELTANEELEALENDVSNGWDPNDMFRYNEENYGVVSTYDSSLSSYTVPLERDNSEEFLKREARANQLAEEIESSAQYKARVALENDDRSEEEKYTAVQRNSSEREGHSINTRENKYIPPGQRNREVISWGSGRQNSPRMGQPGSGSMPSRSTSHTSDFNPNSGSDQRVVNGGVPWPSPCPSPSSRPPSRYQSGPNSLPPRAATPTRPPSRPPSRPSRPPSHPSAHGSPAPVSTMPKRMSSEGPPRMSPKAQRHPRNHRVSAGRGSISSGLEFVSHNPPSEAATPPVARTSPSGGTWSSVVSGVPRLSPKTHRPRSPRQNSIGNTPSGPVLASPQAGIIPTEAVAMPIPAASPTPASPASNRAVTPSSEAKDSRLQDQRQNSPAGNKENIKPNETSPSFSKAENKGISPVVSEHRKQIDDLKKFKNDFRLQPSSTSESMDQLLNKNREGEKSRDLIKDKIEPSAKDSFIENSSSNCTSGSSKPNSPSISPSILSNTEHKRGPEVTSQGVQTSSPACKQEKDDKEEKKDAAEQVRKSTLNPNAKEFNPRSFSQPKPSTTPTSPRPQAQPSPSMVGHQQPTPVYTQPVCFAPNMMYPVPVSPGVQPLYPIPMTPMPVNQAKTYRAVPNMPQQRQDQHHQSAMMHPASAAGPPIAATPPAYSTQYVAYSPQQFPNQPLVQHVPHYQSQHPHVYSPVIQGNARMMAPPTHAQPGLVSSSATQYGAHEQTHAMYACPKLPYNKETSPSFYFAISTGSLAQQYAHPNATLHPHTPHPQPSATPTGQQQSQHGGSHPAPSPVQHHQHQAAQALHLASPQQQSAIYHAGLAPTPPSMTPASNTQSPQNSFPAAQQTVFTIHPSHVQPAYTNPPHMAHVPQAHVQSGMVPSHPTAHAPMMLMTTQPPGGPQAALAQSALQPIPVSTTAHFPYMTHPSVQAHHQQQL

SMILES	Potency
Cc1ccc(O)c(NC(=S)NC(=O)c2ccc(-c3ccc(Cl)cc3)o2)c1	22.4 µM (active)
CC1=C(C(=O)Nc2ccccn2)C(c2cn(C)nc2C)C2=C(O)CCCC2=N1 (stereo not drawn)	inactive
C[C@H]1CCCCO[C@@H](CN(C)S(=O)(=O)c2ccc(Cl)cc2)[C@@H](C)CN([C@@H](C)CO)C(=O)c2cc(NS(=O)(=O)c3ccccc3)ccc2O1	31.6 µM (active)
CC(=O)Nc1ccc(S(=O)(=O)NCCc2cn3nc(C)c(C)nc3n2)cc1	inactive
COc1cccc(/C=C2/SC(=S)N(CC(=O)NNC(=O)c3ccccc3OC)C2=O)c1	inactive
CCN(CC)CC(C)CNC(=O)c1cc(-c2ccc(Br)s2)nc2ccccc12 (stereo not drawn)	14.1 µM (active)
COc1cc2nc(/C=C/c3ccc(N(C)C)cc3)sc2cc1SC	inactive
O=C(Nc1ccc2nc3n(c(=O)c2c1)CCCC3)c1cc([N+](=O)[O-])ccc1F	22.4 µM (active)
COc1ccc(CCN2C(=O)CC(C(N)=O)S/C2=N\c2ccccc2)cc1 (stereo not drawn)	inactive
CCN(CC)S(=O)(=O)c1cc(OC)ccc1N=Nc1ccc(O)c2ncccc12	10 µM (active)
CCCc1cc(C(=O)Nc2cc(C)on2)no1	inactive
Cn1cc(/C=C2\SC(=O)N(c3ccccc3)C2=O)c2ccccc21	inactive
CCOc1ccccc1-n1c(N)c(C(=O)OC)c2nc3ccccc3nc21	inactive
c1ccc(CNc2nc(NCCOc3ccccc3)c3sccc3n2)cc1	22.4 µM (active)
O=C(COC(=O)/C=C/C(=O)OCC(=O)NC12CC3CC(CC(C3)C1)C2)NC12CC3CC(CC(C3)C1)C2	31.6 µM (active)
COc1ccc(Cc2c(-c3ccco3)nc3ccc(Br)cn23)c(C)c1	20 µM (active)
CCc1cccc2cc3c(N)c(C(=O)Nc4ccc(S(=O)(=O)N5CCCC5)cc4)sc3nc12	inactive
CCC/C(C#Cc1ccc(N(C)C)cc1)=C1/c2ccccc2C(=O)N1c1ccccc1	inactive
O=C(OCCN1C(=O)c2cccc3c(N4CCOCC4)ccc(c23)C1=O)c1ccc(Cl)cc1	inactive
O=C(NCc1ccc(S(=O)(=O)Nc2ccccc2Cl)s1)c1ccccc1	inactive
COCC/N=C1/Sc2nc3ccc(C)cc3cc2CN1Cc1cccs1	inactive
Cc1ccc(NC(=O)c2[nH]cnc2C(=O)NCCCCCNC(=O)OC(C)(C)C)cc1	39.8 µM (active)

SMILES	Potency
Brc1cc(-c2ccccc2)nc(-c2ccccc2)n1	39.8 µM (active)
COc1cc(/C=C2\CCc3c2nc2ccccc2c3C(=O)O)cc(OC)c1OC	inactive
Cc1cc2nc3c(O)nc(S)nc3nc2cc1NC(=O)C(F)(F)F	inactive
CC(C)(C)C1CCC(CN2C(Nc3ccccc3)=NC[C@@H]2Cc2ccccc2)CC1 (stereo partly drawn)	25.1 µM (active)
CC(=O)c1c(C)[nH]c(C(=O)CN2C(=O)NC(C)(CCC(C)C)C2=O)c1C (stereo not drawn)	inactive
COc1cccc(/C=C/C(=O)Nc2cccc(C(C)=O)c2)c1OC	inactive
Cc1ccc2nc(C)c3c(c2c1)N(c1ccc(F)cc1)CC3	inactive
N#Cc1ccc2sn(-c3ccccc3)c(=O)c2c1	22.4 µM (active)
CCCc1nc2c(=O)n(C)c(=O)nc-2n(C)n1	8.44 µM (active)
Cc1cc2c(cc1C)CSC(c1c(O)ccc3ccccc13)SC2	35.5 µM (active)
Cc1ccc(Oc2ncnc(N)c2[N+](=O)[O-])cc1	inactive
Brc1ccc2nc(-c3cccs3)c(NCC3CCCO3)n2c1 (stereo not drawn)	inactive
Cc1cccn2c(=O)c3cc(C(=O)N4CCCCC4)sc3nc12	inactive
CC(Oc1cc(F)ccc1[N+](=O)[O-])C(=O)Nc1ccc(S(=O)(=O)N2CCCC2)cc1 (stereo not drawn)	inactive
Cc1ccc2cccnc2c1N	inactive
COC(=O)c1cc(S(=O)(=O)N2CCN(Cc3ccccc3)CC2)cn1C	inactive
C=CCN1C(=O)/C(=C/N(C)C)S/C1=N\S(=O)(=O)c1cccs1	inactive
COc1ccc2ccccc2c1/C=N/Nc1cccc(C(=O)O)c1	inactive
C=C(C)c1nc(Oc2ccccc2)nc(Oc2ccccc2)n1	33.6 µM (active)
C=C[S+]([O-])c1sc(Cl)c(N2CCOCC2)c1[N+](=O)[O-] (stereo not drawn)	15 µM (active)
CC[C@H](C)/C=C(C)/C=C/C1=CC2=CC(=O)[C@]3(C)OC(=O)[C@@H](C(C)=O)[C@@H]3C2=CO1	inactive
O=C(Oc1ccc(C(=S)N2CCOCC2)cc1)c1cccc(Cl)c1	inactive

SMILES	Potency
O=C(Cn1c(SCCOc2ccc(Cl)cc2)nc2ccccc21)N1CCCCC1	39.8 µM (active)
Cc1cc2c(NC(=O)CC(C)(C)CC(=O)O)cccc2nn1	inactive
C/C(=N\NC(=O)C1CC1)c1ccc(OC(F)F)cc1	inactive
CN(C)c1ccc(/C=C/C=N/Nc2nc(N3CCOCC3)nc(N3CCOCC3)n2)cc1	inactive
NC(=O)N/N=C\c1cc(Br)ccc1O	inactive
O=C(C[C@H]1C[C@H](C(=O)N2CCCCC2)[C@@]2(CCc3ccccc3)c3[nH]c4ccc(Cl)cc4c3CCN2C1=O)NCCCn1ccnc1	28.2 µM (active)
O=C(c1cc(Br)c(Br)s1)N1CCc2ccccc2C1	inactive
Cc1cccn2c(=O)c3cc(C(=O)NCC4CCCO4)c(=N)n(CC4CCCO4)c3nc12 (stereo not drawn)	inactive
Cc1ccc(-c2cc(-c3ccco3)c3c(N)c(C(=O)NN)oc3n2)cc1	inactive
N#Cc1sc2nc(-c3cccs3)cc(-c3ccccc3)c2c1N	inactive
Cc1ccc2oc(C(=O)NCC(c3ccc(Cl)cc3)N3CCOCC3)c(C)c2c1 (stereo not drawn)	39.8 µM (active)
COCc1nnc(NS(=O)(=O)c2ccc(OC)cc2)s1	inactive
O=C(C[C@H]1C[C@H](C(=O)N2CCOCC2)[C@@]2(CCC3CCCC3)c3[nH]c4cc(-c5ccco5)ccc4c3CCN2C1=O)NCCc1ccccn1	35.5 µM (active)
COC(=O)C1=C(C)N(Cc2ccccc2)C(NCC(C)C)=N[C@H]1c1cccc(F)c1	31.6 µM (active)
CN1CCN(c2ccc(NC(=O)c3sc4ccccc4c3Cl)cc2)CC1	inactive
COCCN(CC(=O)NC1CCCCC1)C(=O)/C=C/C(=O)c1ccc(OC)cc1O	23.8 µM (active)
COC(=O)c1cc(-c2ccc(Br)cc2)c2c(=O)n(C)c(=O)n(C)c2n1	inactive
CC1CCN(C(=O)c2cc(Cl)ccc2NC(=O)c2ccco2)CC1	inactive
CCCOc1ccccc1C1C(C(=O)OC)=CN(C(C)C)C=C1C(=O)OC	inactive
N#Cc1ccc(CN2CCN(C(=O)c3cc(Cl)c4c(c3)OCCO4)CC2)cc1	inactive
Oc1c(Br)cc(/C=N/Nc2ccc(Cl)nn2)cc1Br	inactive
Cc1ccc(C(C)(C)C)cc1S(=O)(=O)N1CC(=O)Nc2ccccc21	inactive

SMILES	Potency
CCc1nc2c(OCc3ccc(Cl)cc3Cl)cccn2c1N(C)C(C)=O	31.6 µM (active)
CN(C)CCCNC(=O)C[C@H]1C[C@H](C(=O)N2CCOCC2)[C@@]2(CCC3CCCC3)c3[nH]c4cc(-c5ccco5)ccc4c3CCN2C1=O	35.5 µM (active)
CCN(CC)c1ccc2cc(-c3nc4ccccc4n3C)c(=O)oc2c1	inactive
CN(C)CC(O)CN(c1ccccc1)c1ccccc1 (stereo not drawn)	inactive
COc1cc2ccc(=O)oc2c(O[C@@H]2O[C@H](CO)[C@@H](O)[C@H](O)[C@H]2O)c1O	inactive
Fc1cccc(Cl)c1CNc1ccc(N2CCCC2)cc1	inactive
O=[N+]([O-])c1ccc(-c2nc(Nc3cccc(O)c3)c3ccccc3n2)cc1	31.6 µM (active)
COc1ccc(Br)cc1CN1CCN(c2ncccn2)CC1	inactive
O=C1CCCC(O)=C1Sc1cc(Cl)c(Cl)cc1Cl	inactive
O=[N+]([O-])c1ccc(-c2nc(-c3ccncc3)no2)cc1	inactive
COc1ccccc1NC(=O)C1=C(C)Nc2nc(SCc3ccccc3)nn2C1c1cccc(O)c1 (stereo not drawn)	31.6 µM (active)
C=CCN=C(S)Nc1ccc(C)c(S(=O)(=O)N2CCCCC2)c1	inactive
COCCn1c2nc(=O)n(-c3ccccc3)c(=O)c-2nc2ccccc21	inactive
Cc1cc2n(n1)C(c1ccccc1)CC(c1ccc(Br)cc1)=N2 (stereo not drawn)	inactive
Nn1cnnc1SCC(=O)N1CCc2ccccc2C1	inactive
CCn1nc(C)c(/C=N/NC(=O)c2nc3nc(C)cc(C)n3n2)c1C	inactive
Cc1csc(NC(=O)c2cc3c(s2)-c2ccccc2OC3)n1	inactive
COC(=O)c1ccc(-c2sc3nc(N4CCOCC4)c4c(c3c2N)CC(C)(C)OC4)o1	inactive
CCc1nc2sc(C(C)=O)c(N)c2c2c1CCCC2	inactive
Cc1ccc(/C=C2/SC(=S)N(CCC(=O)N3CCN(C)CC3)C2=O)cc1	11.9 µM (active)
Cc1cccc(OCC(O)Cn2ccnc2C)c1 (stereo not drawn)	inactive
Cn1c(=O)n(CCOc2ccc([N+](=O)[O-])cc2)c2ccccc21	inactive

SMILES	Potency
CCCCC(=O)Nc1nn(CC)c2nc3c(C)cccc3cc12	inactive
COc1ccc(C/C(C)=N/NC(=S)Nc2ccccc2)cc1	35.5 µM (active)
COCCNC(=O)Nc1ccc2nc(-c3ccco3)c(-c3ccco3)nc2c1	inactive
COCCNC(=O)c1c(N)n(-c2ccccc2)c2nc3ccccc3nc12	inactive
O=C(Cn1nnc(-c2ccccc2)n1)NCC(=O)Nc1ccc(F)c(F)c1F	inactive
CCCN1C2CCCC1CC(N=C(S)Nc1cccc(C)c1)C2 (stereo not drawn)	inactive
COc1ccc(NC(=O)CSCC(=O)NCCc2ccccn2)cc1	inactive
CCCCN(CC)C(=O)c1nn(-c2ccc(OC)cc2)c(=O)c2c1c1ccccc1n2C	20 µM (active)
CCC(C)[C@H]1CN=C(S)N1CCc1cc(C(F)(F)F)cc(C(F)(F)F)c1 (stereo partly drawn)	35.5 µM (active)
CC(=O)c1ccc(N2CCN(C(=O)COc3ccc4ccccc4c3)CC2)cc1	inactive
C(=Cc1cnc2ccccc2n1)c1ccc2c(c1)OCO2	inactive
Oc1ccc(-c2cnc3ccccc3n2)cc1	inactive
Nc1c(C(=O)Nc2ccccc2)sc2nc(N3CCOCC3)c3c(c12)CCCC3	inactive
COC(=O)/C=C1/SC(NNC(=O)c2ccc(Cl)cc2Cl)=NC1=O	inactive
COc1ccc(C2C=C(c3ccccc3)Nc3nnnn32)cc1 (stereo not drawn)	inactive
COc1ccc(OC)c(-c2c(C#N)c(N)nc3c2c(=O)nc2sccn23)c1	inactive
CCOC(=O)C1=C(NC(=O)c2cc(S(=O)(=O)N3CCOCC3)ccc2C)Nc2ccccc2N=C1CC	inactive
O=C(O)CSc1nnc(-c2cccc(S(=O)(=O)N3CCOCC3)c2)n1-c1ccc(F)cc1	inactive
O=C(c1ccccc1)c1ccc2nc(-c3ccco3)c(-c3ccco3)nc2c1	inactive
Cc1ccc(S(=O)(=O)NC23CC4CC(CC(C4)C2)C3)cc1	inactive
